Data reported in the supplement of paper PMC6555819.

System: RARb homodimer (NR concentration 270 nM)
Test: PBM binding z-score (relative to random genomic background probes); higher = stronger binding; sequences stand for … in GC…GCGATTGACAGCGTAGAATGAAGG
Summary of the method: (§1)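 Antibodies against each partner of ligand-free nuclear receptor dimers (one per run) detected binding on custom Agilent 4×180K protein-binding microarrays after 1 h incubation. The double-stranded probes had 34-nt variable regions carrying direct-repeat seeds, single-nucleotide variants, half-site ablations and random human genomic background sequences. Binding z-scores, from regression-normalized fluorescence, use the random background probes as reference.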

Sequence | PBM binding z-score
TCTTATAGATCAACAGGAGGTTAAGAAAGATCGA | 0.606
TCTGCTAGGTTAACGATGGTCAGCTAATCTGCTA | 0.605
GCAGAGAGGTGAAACGCAGGTAACTCAGGGTGGC | 1.31
CCTACCGGGCCAAGGTCATTGATCAGTCAAAGCA | 3.48
TTACCAAGGGGAAGGTCGTTGATCCCTCTGTAGA | 0.634
GCGACTGGGGCAAAGGAGGTTACCATAAGGTTGG | 1.87
GTACCAAGCTGAATAGGTCGTTGATGAGTAGGCG | 0.0267
GCGACTGGGGCCTCAGCAGGTTACCATAACTTAA | 0.199
GCTTGTAGATCGAGGTTAAGAAAGACTAAGCTAA | 0.303
CGAACTAGGTCATTGACAGGACAGTTAATAGTAA | 2.42
TCTTGTAGATCAACAGGAGGTTAAGAACGATCGA | 0.615
CCAGACAGGTGAGAAGGTAACCCAGCCTCGATTA | 0.888
ACTAGCAGGCCAAGTTTGGGTCACTGAAACAAAG | 2.33
CGCCCAAGGTCAATGCTAGGTCAGTGAAAGCATT | 5.07
CGTCCAAGGGCAAAGGTCAGTGAAGAGATGACGG | 4.71
GCTTGTAGATAAAGGTTAAGAAAGACTAAGCTAA | 0.948
TTACCAAGGTGGAGGTCGTTGATCCCTCTGTAGA | 1.15

System: RARg:RXRa (NR concentration 270 nM, RXRa partner concentration 90 nM)
Test: as above
Summary of the method: as §1

Sequence | PBM binding z-score
CCGACTAGGGCATAAGGTTACCATAAGCCAGCCC | 2.19
CCTAGCAGGCCAGGGTCCCTCAAGCATTTCGCTT | -0.683
CGTCAAATTTCAAGGTAACGTAACAGAAAGCAGC | 0.0405
AATACAGAGTCACTAGGCCAGAGTAGGTACGAAT | 0.21
AATACAGGCTCACTAGGCCAGAGTAGGTACGAAT | -0.402
TCATATAGGTAAAAGGTGAAAATCGGTGTGGTAA | 2.04
TGTCAAAGTTCAAAGGTAACATAAGTATCCACAC | 6.56
AGAGTGAGGTTAAGATCAGGGAAACAGAATACAT | 2.28
CCTAGTTGGTCGGGAGGTCACACACCGGATATGA | 4.67
ATAGCAAGGTGATCGTGAGGTCGTTGATACTAAC | 2.12
TCGAGTAGGTTGCCAATGGGGCATTCAGCTTTCT | -0.509
CCGACTGGGGCAGAAAGGTTACCACACCATCCGG | 1.77
ATCTCTATGTAACCAAGTTCAGTGAATGCCGAAC | 0.518
AGAATGACGTTATACGTAGATCAGGGAAGAAAGT | -0.123
ATATGTAGGTTATCGGGTCATTCCGTTTGCGCAT | 3.32
GCGTACGGGTCAAAGGTTATAGCATGAATAGAAT | 6.99
CCACACAGGTGAGAAGGTAACTCAGCCTCGATTA | 0.766
CGTCCAAGGTCAAGGTCAGTTAAAGAGACTCGAA | 6.92
CGAACTAGTTCAGAACAGGACAGTGAAGGATGAT | 0.335
TCATATAAGTAAACAGGTGAAAGTCCGTAAGTTA | 0.357

Sequence | PBM binding z-score
TCTAGTTGGTCAAACGTCACACACTCGAAATGCG | 0.926
AACTCTAGGTAAAGATAGTTCAGTGAATGCAAAT | 0.458
TCTTATAGATCAACAGGAGGTTAAGAAAGATCGA | 1.45
TCTGCTAGGTTAACGATGGTCAGCTAATCTGCTA | 0.561
GCAGAGAGGTGAAACGCAGGTAACTCAGGGTGGC | 2.59
CCTACCGGGCCAAGGTCATTGATCAGTCAAAGCA | 3.89
TTACCAAGGGGAAGGTCGTTGATCCCTCTGTAGA | 0.225
GCGACTGGGGCAAAGGAGGTTACCATAAGGTTGG | 1.1
GTACCAAGCTGAATAGGTCGTTGATGAGTAGGCG | -0.0216
GCGACTGGGGCCTCAGCAGGTTACCATAACTTAA | -0.489
GCTTGTAGATCGAGGTTAAGAAAGACTAAGCTAA | 0.377
CGAACTAGGTCATTGACAGGACAGTTAATAGTAA | 4.65
TCTTGTAGATCAACAGGAGGTTAAGAACGATCGA | 0.992
CCAGACAGGTGAGAAGGTAACCCAGCCTCGATTA | 0.695
ACTAGCAGGCCAAGTTTGGGTCACTGAAACAAAG | 2.54
CGCCCAAGGTCAATGCTAGGTCAGTGAAAGCATT | 7.39
CGTCCAAGGGCAAAGGTCAGTGAAGAGATGACGG | 6.32
GCTTGTAGATAAAGGTTAAGAAAGACTAAGCTAA | 1.29
TTACCAAGGTGGAGGTCGTTGATCCCTCTGTAGA | 0.155

System: RARg homodimer (NR concentration 270 nM)
Test: as above
Summary of the method: as §1

Sequence | PBM binding z-score
CCGACTAGGGCATAAGGTTACCATAAGCCAGCCC | 1.34
CCTAGCAGGCCAGGGTCCCTCAAGCATTTCGCTT | -0.827
CGTCAAATTTCAAGGTAACGTAACAGAAAGCAGC | 0.398
AATACAGAGTCACTAGGCCAGAGTAGGTACGAAT | 0.516
AATACAGGCTCACTAGGCCAGAGTAGGTACGAAT | -0.0557
TCATATAGGTAAAAGGTGAAAATCGGTGTGGTAA | 0.775
TGTCAAAGTTCAAAGGTAACATAAGTATCCACAC | 6.03
AGAGTGAGGTTAAGATCAGGGAAACAGAATACAT | 1.68
CCTAGTTGGTCGGGAGGTCACACACCGGATATGA | 3.83
ATAGCAAGGTGATCGTGAGGTCGTTGATACTAAC | 0.811
TCGAGTAGGTTGCCAATGGGGCATTCAGCTTTCT | -0.841
CCGACTGGGGCAGAAAGGTTACCACACCATCCGG | 1.41
ATCTCTATGTAACCAAGTTCAGTGAATGCCGAAC | 0.659
AGAATGACGTTATACGTAGATCAGGGAAGAAAGT | 0.109
ATATGTAGGTTATCGGGTCATTCCGTTTGCGCAT | 2.35
GCGTACGGGTCAAAGGTTATAGCATGAATAGAAT | 4.57
CCACACAGGTGAGAAGGTAACTCAGCCTCGATTA | 0.648
CGTCCAAGGTCAAGGTCAGTTAAAGAGACTCGAA | 7.72
CGAACTAGTTCAGAACAGGACAGTGAAGGATGAT | 0.706
TCATATAAGTAAACAGGTGAAAGTCCGTAAGTTA | 0.421

Sequence | PBM binding z-score
TCTAGTTGGTCAAACGTCACACACTCGAAATGCG | 0.831
AACTCTAGGTAAAGATAGTTCAGTGAATGCAAAT | 0.642
TCTTATAGATCAACAGGAGGTTAAGAAAGATCGA | 0.65
TCTGCTAGGTTAACGATGGTCAGCTAATCTGCTA | 0.688
GCAGAGAGGTGAAACGCAGGTAACTCAGGGTGGC | 1.21
CCTACCGGGCCAAGGTCATTGATCAGTCAAAGCA | 3.32
TTACCAAGGGGAAGGTCGTTGATCCCTCTGTAGA | -0.054
GCGACTGGGGCAAAGGAGGTTACCATAAGGTTGG | 1.14
GTACCAAGCTGAATAGGTCGTTGATGAGTAGGCG | 0.164
GCGACTGGGGCCTCAGCAGGTTACCATAACTTAA | -0.568
GCTTGTAGATCGAGGTTAAGAAAGACTAAGCTAA | 0.00467
CGAACTAGGTCATTGACAGGACAGTTAATAGTAA | 4.41
TCTTGTAGATCAACAGGAGGTTAAGAACGATCGA | 0.377
CCAGACAGGTGAGAAGGTAACCCAGCCTCGATTA | 0.557
ACTAGCAGGCCAAGTTTGGGTCACTGAAACAAAG | 2.01
CGCCCAAGGTCAATGCTAGGTCAGTGAAAGCATT | 6.43
CGTCCAAGGGCAAAGGTCAGTGAAGAGATGACGG | 5.49
GCTTGTAGATAAAGGTTAAGAAAGACTAAGCTAA | 1
TTACCAAGGTGGAGGTCGTTGATCCCTCTGTAGA | -0.0331
